# Shown are actives, neighbours in structure and some others; about 18% of the full set was active somewhere.
# TDP1 inh: inhibitors of human tyrosyl-DNA phosphodiesterase TDP1; Q9NUW8; AID 485290; Potency, µM (highest dose often 130 µM), for inactives: at the top dose activity change, negative = inhibition, actives largely listed as inhibitors; recombinant TDP1, AlphaScreen DNA substrate cleavage; hit rate 0.28% among 350,000; further: potency means the concentration at half of the fitted maximal effect; on the % scale 0 is the no-effect control and ±100 the full control effect; nearly all actives have a fitted effect of over 40% in size
# Target sequence (Q9NUW8 whole entry, looked up): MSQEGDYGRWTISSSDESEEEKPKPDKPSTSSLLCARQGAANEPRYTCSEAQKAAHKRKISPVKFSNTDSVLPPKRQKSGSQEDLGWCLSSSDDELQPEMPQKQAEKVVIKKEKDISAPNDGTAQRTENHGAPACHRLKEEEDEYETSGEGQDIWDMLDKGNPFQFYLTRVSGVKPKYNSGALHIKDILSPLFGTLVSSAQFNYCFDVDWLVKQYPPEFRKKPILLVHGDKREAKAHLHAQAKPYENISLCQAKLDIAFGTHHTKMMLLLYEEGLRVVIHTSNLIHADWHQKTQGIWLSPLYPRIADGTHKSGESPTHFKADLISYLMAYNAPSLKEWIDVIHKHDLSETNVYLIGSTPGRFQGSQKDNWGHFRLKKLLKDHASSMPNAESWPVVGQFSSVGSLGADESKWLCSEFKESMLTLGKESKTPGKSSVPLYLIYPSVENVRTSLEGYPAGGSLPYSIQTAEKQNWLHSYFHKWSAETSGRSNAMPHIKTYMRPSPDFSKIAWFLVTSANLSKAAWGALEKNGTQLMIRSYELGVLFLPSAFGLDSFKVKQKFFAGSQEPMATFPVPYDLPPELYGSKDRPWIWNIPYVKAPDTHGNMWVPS
#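 AlphaScreen read-out: signal falls as enzyme removes the 3' tyrosine-FITC from a 5'-biotinylated DNA oligo (15 nM, 5 min, RT). Enzyme was E. coli-made recombinant Tdp1 at 1 nM, exposed to compound for 15 min beforehand; beads 10 ug/ml, 10 min.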
# HepG2 tox: counter-screen for TGF-b inhibitors: cytotoxicity in HepG2 cells. hit rate 0.76% among 410,000. HepG2 CAGA-GFP viability, ATP luminescence, 18 h. Potency, µM (doses to about 46.1 µM), for inactives: at the top dose activity change, negative = cytotoxicity, actives largely listed as cytotoxic. AID 588856; further: potency means the concentration at half of the fitted maximal effect
#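 CellTiter-Glo luminescence gave cytotoxicity after 18 hours at 37 degrees C. The cells were HepG2 CAGA-GFP in 1% FBS DMEM, stimulated with 500 pg/mL TGF-beta after compound addition. %Activity was normalised to no-cell wells (complete cell-killing) and DMSO (no toxicity), and curves were fitted and classified.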
# DT40 TDP1 no CPT: qHTS for Inhibitors of human tyrosyl-DNA phosphodiesterase 1 (TDP1): qHTS in cells in absence of CPT; hit rate 15% among 420,000; AID 686978, 2013; DT40 Tdp1-/- hTDP1 cells, no CPT, ATP luminescence, 48 h; Potency, µM (series often up to 46.2 µM), for the others: at the highest dose activity change, negative = growth inhibition, hits mostly inhibitors; further: potency means the concentration at half of the fitted maximal effect; on the % scale 0 is the no-effect control and ±100 the full control effect; nearly all actives have a fitted effect of over 55% in size
#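 Growth of hTDP1-complemented DT40 Tdp1-knockout cells is measured by ATP luminescence after at least 48 hr compound exposure at 37 °C, with DMSO substituting for the 20 nM CPT used in the parallel screen.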
# DT40 TDP1 CPT: growth inhibition of DT40 Tdp1-/-;hTDP1 cells with camptothecin (screen for TDP1 inhibitors) | chicken DT40 Tdp1-/-;hTDP1 cells + 20 nM CPT, ATP luminescence, 48 h | hit rate 12% among 420,000 | Potency, µM (series often up to 46.2 µM), for inactives: at the top dose activity change, negative = growth inhibition, hits mostly inhibitors; further: potency means the concentration at half of the fitted maximal effect; on the % scale 0 is the no-effect control and ±100 the full control effect; nearly all actives have a fitted effect of over 55% in size
#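 Chicken DT40 Tdp1-/- cells complemented with human TDP1, 400 cells/well, exposed to compounds plus 20 nM camptothecin for at least 48 h at 37 C; viability read as ATP content by CellTiter-Glo luminescence.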
# IL-1B inflam inh: inflammasome signaling inhibition, IL-1 beta readout. AID 743279. THP-1 LPS/ATP IL-1B secretion, AlphaLISA, 16 h; active compounds read low. activity change, % at 57.5 µM. hit rate 4.7% among 360,000; in the data active means activity change below about -50%; inconclusive means mostly about -30% to -49%; further: on the % scale 0 is the no-effect control and ±100 the full control effect
#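 Secreted IL-1B measured by AlphaLISA bead assay after 16 h compound exposure of THP-1 cells; compounds (final up to 57.5 uM) added 1 h before LPS (250 ng/mL) and ATP (1.25 mM) stimulation; lower signal means less secretion.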
# TGFb inhibitor: TGF-b pathway inhibition. AID 588855. hit rate 1.2% among 410,000. Potency, µM (highest dose often 46.1 µM), without a hit: at the highest dose activity, negative = inhibition, usual class: inhibitors. HepG2 CAGA-GFP TGF-b/SMAD3 reporter, GFP fluorescence, 18 h; TGF-beta stimulated, 500 pg/mL final; further: potency means the concentration at half of the fitted maximal effect; on the % scale 0 is the no-effect control and ±100 the full control effect; nearly all actives have a fitted effect of over 65% in size
#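 Read-out: total well GFP (ex488/em500-530) summed from mean per-cell fluorescence. Cells: HEPG2 CAGA-GFP, 1% FBS DMEM, 18 h at 37 degrees C with 500 pg/mL final TGF-beta. Unstimulated wells served as the full-inhibition control; stimulated DMSO wells = 0%.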
# Starred values were filed as active, the others as inactive; u = inconclusive; x = not tested or not shown; [ ] = remark or other dose. Unless noted, the call rests on the fitted dose curve; in most records, active means well fitted curve in the direction sought with a large enough effect; inconclusive means small, poorly fitted or top-dose-only effect, or another doubt; inactive means no such curve, though single readings can be large; an effect the other way counts as inactive or inconclusive.
SMILES,TDP1 inh,HepG2 tox,DT40 TDP1 no CPT,DT40 TDP1 CPT,IL-1B inflam inh,TGFb inhibitor
Cc1nnc2c(-c3ccccc3)nc3ccccc3n12,7.1%,17.4%,u,-5.8%,0.0,35.3%
CCc1ccc(Nc2nc(N3CCOCC3)nc(N3CCOCC3)n2)cc1,1.6%,-20.7%,u,u,u,-14.8%
COc1ccc(-n2c(=O)c3c4c(sc3n(Cc3cccc(F)c3)c2=O)CN(C(C)=O)CC4)c(OC)c1,5.1%,x,x,x,x,x
Cc1ccc(Cn2c(SCC(=O)NCc3ccccc3)nc3ccsc3c2=O)cc1,2.5%,2.0%,u,u,x,5.2%
COc1ccc(Cl)cc1S(=O)(=O)N1CCC(C(=O)NCc2ccco2)CC1,4.5%,-4.2%,-0.3%,4.5%,0.0,1.9%
C[C@H]1CN=C(Nc2ccccc2)N1CCCC1CCCCC1,x,-23.9%,u,u,u,3.3%
COc1ccc(NC(=O)c2cn(CC(C)C)c(=O)c3cc(OC)c(OC)cc23)cc1Cl,-2.9%,-6.1%,20.6µM*,20.6µM*,x,-8.6%
O=C(NCCS(=O)(=O)N1CCN(c2ccc(F)cc2)CC1)C1CC(=O)N(c2ccc(F)cc2)C1 (stereo not given),0.6%,3.2%,-8.6%,4.0%,x,0.7%
CCN1CCN(c2cc(C)c3cc(NC(=O)c4ccccc4F)ccc3n2)CC1,0.0%,-24.9%,u,u,x,35.2%
Cc1onc(-c2c(Cl)cccc2Cl)c1C(=O)c1c[nH]c(C(=O)NCC2CCCO2)c1 (stereo not given),8.8%,16.2%,13µM*,u,-6.2,1.3%
CCOc1ccc(NC(=O)CCc2nc3cccnc3n2Cc2ccc(OC)cc2)cc1,2.3%,8.6%,u,-1.9%,x,24.8%
Cc1ccc(N(CC(=O)N2CCc3ccccc3C2)S(C)(=O)=O)cc1,6.1%,2.7%,u,-37.9%,5.7,-15.4%
COc1ccc(NC(=O)CC(c2ccccc2)c2ccco2)cc1 (stereo not given),-5.5%,-18.1%,16.4µM*,u,-4.8,1.1%
CCOC(=O)N1CCc2c(sc3nc4n(c(=O)c23)N=C(c2ccc(OC)cc2)CS4)C1,5.0%,6.1%,-15.3%,0.6%,23.6,33.0%
CC1=C(C(=O)N(C)C)CC(CC(=O)NCc2cccc3ccccc23)C(=O)N1CCC1=CCCCC1 (stereo not given),x,-46.4%,u,u,-19.2,u
COC(=O)c1ccc(CSc2nc3ccccc3c(=O)n2Cc2ccco2)o1,-1.0%,-8.3%,16.4µM*,23.1µM*,2.9,-12.8%
CCNC(=O)N1CCN(CCCC(c2ccc(F)cc2)c2ccc(F)cc2)CC1,10.1%,-32.7%,18.4µM*,20.6µM*,-11.6,-10.8%
CC1=NN(c2ccccc2C(=O)O)C(=O)C1N=Nc1ccccc1 (stereo not given),x,-26.4%,20.6µM*,13µM*,17.3,-3.8%
CCc1nc2ccc(C(=O)NCCc3ccccn3)cn2c1N(C)Cc1nccs1,x,-3.5%,16.4µM*,u,-10.9,33.5%
CNCc1nc(-c2ccc[nH]2)c2cc(Cl)ccc2n1,x,-35.1%,14.1µM*,11.2µM*,x,1.1%
Cc1ccc(-c2ocnc2C(=O)Nc2ccccc2NC(=O)c2ccccn2)cc1,7.4%,-39.2%,u,20.6µM*,u,u
CCOc1ccccc1NC(=O)c1c(NC(=O)Cc2ccc(OC)cc2)sc2c1CCC2,4.8%[12.3 µM],-31.2%,5.8µM*,8.2µM*,x,u
CCCCCC(=O)Nc1ccccc1N1CCN(c2ccccc2)CC1,8.7%,-26.7%,u,u,-88.4*,-12.4%
O=C(NNC(=O)c1ccc(Br)s1)c1ccc(F)c(S(=O)(=O)N2CCOCC2)c1,0.3%,-19.1%,-23.2%,u,43.5,-29.2%
COc1ccccc1NC(=O)CC(=O)Nc1ccccc1OC,x,3.1%,-5.5%,13.9%,51.2,-3.0%
SMILES,TDP1 inh,HepG2 tox,DT40 TDP1 no CPT,DT40 TDP1 CPT,IL-1B inflam inh,TGFb inhibitor
COC(=O)[C@]12CCCCC=C1N(CCc1ccc(OC)c(OC)c1)C(=O)[C@H](CC(=O)NCc1cccc3ccccc13)C2,x,x,9.2µM*,10.3µM*,-13.8,x
COC(=O)c1cc(S(=O)(=O)NCc2ccc(S(N)(=O)=O)cc2)oc1C,11.4%,31.3%,-12.1%,13.2%,20.5,34.8%
O=C(/C=C/c1ccc(Cl)c(C(F)(F)F)c1)N1CCN(c2ccccn2)CC1,5.8%,-13.4%,-19.9%,12.1%,-9.8,3.1%
CCOC(=O)Cn1nc(C)cc1NC(=O)c1cc(OC)c(OC)c(OC)c1,x,-16.9%,u,u,-78.4*,9.0%
CN(C)c1ccc(/C=C2\N=C(C(C)(C)C)OC2=O)cc1,6.6%,-13.2%,4.5%,-11.8%,-2.5,1.2%
COc1ccccc1NC(=O)C1CCCN(S(=O)(=O)c2ccc3[nH]c(=O)ccc3c2)C1 (stereo not given),x,-11.9%,u,20.6µM*,25.1,0.9%
O=C(CN1CCN(c2ccc(O)cc2)CC1)Nc1cc([N+](=O)[O-])ccc1Cl,5.4%,-5.3%,20.6µM*,20.6µM*,-6.0,-5.5%
COc1ccc(C(=O)Nc2ccc(N3CCN(C(C)=O)CC3)cc2)cc1[N+](=O)[O-],1.2%,x,x,x,x,x
Cc1ccc(NC(=O)CN2C(=O)NC3(CCCCC3C)C2=O)cc1S(=O)(=O)N1CCOCC1 (stereo not given),x,7.3%,23.1µM*,u,-6.9,-8.6%
COc1cc(OC)cc(-c2sc3ccc(OC)cc3c2-c2ccc(O)cc2)c1,-0.1%,-72.0%,u,u,-8.5,u
Cc1cc(NC(=O)C(C)SCC(=O)OCC(=O)N(C)c2ccccc2)no1 (stereo not given),2.5%,7.4%,-1.7%,14.5%,-4.0,16.8%
Cc1ccc(S(=O)(=O)N2CCOCC2)cc1NC(=O)Nc1ccc([N+](=O)[O-])cc1,2.1%,5.5%,u,u,-3.2,15.5%
Cc1ccc(-c2cc3onc(-c4ccccc4)c3c(=O)n2C)cc1,-7.2%,-9.4%,u,u,27.0,u
CCC[C@@H]1C[C@@]1(CCC)[C@@H](NP(=O)(c1ccccc1)c1ccccc1)c1ccc(C(=O)OC)cc1,2.6%,14.1µM*,16.4µM*,u,-2.7,11.2µM*
CCC1C/C(=C\c2cccnc2)C(=O)/C(=C/c2cccnc2)C1 (stereo not given),2.7%,10µM*,4.61µM*,3.26µM*,u,3.98µM*
Cc1ccn2c(NC3CCCC3)c(-c3ccccn3)nc2c1,7.9%,-21.8%,6.51µM*,18.4µM*,-96.2*,u
CN(C)C(=O)CCC(=O)N1CCCC(C(=O)c2ccc3c4c(cccc24)CC3)C1 (stereo not given),0.0%,-3.3%,14.6µM*,u,-7.9,0.5%
CN(C)c1ccc(C2C=C(c3ccccc3)Nc3nnnn32)cc1 (stereo not given),x,-6.7%,18.4µM*,u,x,94.6%

# Screening results from PubChem BioAssay.
